High-throughput results deposited in PubChem BioAssay by several laboratories.
The list is not random: actives were taken first. Their share in the collection is about 1.7%.
3CLpro inhibitor – SARS-CoV 3CLpro protease inhibitors, primary screen, biochemical, quenched FRET | Replicase polyprotein 1ab (Severe acute respiratory syndrome coronavirus), P0C6X7 | recombinant SARS-CoV 3CLpro, quenched FRET peptide cleavage | inhibition, % at 6 µM | 290,000 compounds, 0.14% hits | AID 1706, 2009; in the data active means inhibition above about 12%
SSB-PriA inh – inhibitors of Klebsiella pneumoniae PriA binding to SSB C-terminal tail, primary screen, biochemical, AlphaScreen | PriA–SSB C-terminal tail interaction (Klebsiella pneumoniae) | AlphaScreen SSBct-PriA binding, biotinylated peptide | inhibition, % at 33 µM | 430,000 compounds, 0.6% hits; in the data active means inhibition mostly above about 37%, no sharp cut-off; inactive means mostly below about 20%
DUSP3 inh – VHR1 phosphatase inhibitors, primary screen, biochemical, absorbance, uHTS | inhibition, % at 13.3 µM | 290,000 compounds, 0.52% hits | AID 1654, 2009 | recombinant VHR phosphatase, pNPP absorbance; in the data active means inhibition above about 50%
RecA intein inh – Mtb RecA intein splicing inhibitors, primary screen, biochemical, fluorescence, HTS; Protein RecA (Mycobacterium tuberculosis (strain ATCC 25618 / H37Rv)), P9WHJ3; cell-free RecA intein splicing; inhibition, % (test concentration not listed); 290,000 compounds, 0.75% hits; in the data active means inhibition above about 30%
Target sequence (P9WHJ3 whole entry, looked up): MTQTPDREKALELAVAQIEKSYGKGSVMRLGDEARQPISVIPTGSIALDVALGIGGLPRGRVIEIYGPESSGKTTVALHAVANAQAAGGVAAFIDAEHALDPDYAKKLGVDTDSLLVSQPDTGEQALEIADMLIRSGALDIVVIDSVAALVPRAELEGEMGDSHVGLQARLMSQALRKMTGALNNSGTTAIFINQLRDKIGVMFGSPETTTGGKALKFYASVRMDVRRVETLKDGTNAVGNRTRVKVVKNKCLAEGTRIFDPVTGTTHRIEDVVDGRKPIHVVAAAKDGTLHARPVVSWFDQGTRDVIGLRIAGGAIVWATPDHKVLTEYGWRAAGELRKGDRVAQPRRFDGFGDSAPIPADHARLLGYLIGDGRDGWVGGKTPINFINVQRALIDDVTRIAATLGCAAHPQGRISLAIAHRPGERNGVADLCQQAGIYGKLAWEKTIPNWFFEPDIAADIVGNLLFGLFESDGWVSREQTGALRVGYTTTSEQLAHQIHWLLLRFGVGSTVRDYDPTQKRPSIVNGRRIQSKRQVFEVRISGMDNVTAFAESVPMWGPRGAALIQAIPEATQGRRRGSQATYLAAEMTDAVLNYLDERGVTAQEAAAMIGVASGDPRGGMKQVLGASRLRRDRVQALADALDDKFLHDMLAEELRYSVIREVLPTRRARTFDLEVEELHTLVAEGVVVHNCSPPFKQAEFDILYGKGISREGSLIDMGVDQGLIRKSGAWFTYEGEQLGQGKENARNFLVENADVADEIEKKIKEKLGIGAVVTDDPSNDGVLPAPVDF
CCHF vOTU inh – CCHFV vOTU protease inhibitors, primary screen, biochemical, Pep-AMC substrate, fluorescence; Crimean-Congo hemorrhagic fever virus L polyprotein viral ovarian tumor (vOTU) protease …; inhibition, % at 11.5 µM; 370,000 compounds, 0.55% hits; in the data active means inhibition above about 30%
Large screens that a line does not name were inactive.

CCc1[nH]nc2c1C(c1cccnc1)C(C#N)=C(N)O2 (stereo not drawn)	RecA intein inh 45
C=CCOc1nc2c(c(=O)n(C)c(=O)n2C)n1Cc1ccccc1Cl	none
CCn1cc(/C=c2/sc3n(c2=O)C2c4ccccc4OC(C)(N=3)C2C(=O)OC)c(C)n1 (stereo not drawn)	DUSP3 inh 53 (no result: SSB-PriA inh)
CC(=O)Nc1ccc(C(=O)NC(C)c2ccc(-n3ccnc3)cc2)cc1 (stereo not drawn)	DUSP3 inh 53
CCCc1[nH]nc2c1C(c1cccnc1)C(C#N)=C(N)O2 (stereo not drawn)	none (no result: RecA intein inh)
CCN(CC)CCC(c1ccc(N(C)C)cc1)c1c(OC)cc(OC)c2c(-c3ccccc3)cc(=O)oc12 (stereo not drawn)	SSB-PriA inh 87 (no result: 3CLpro inhibitor, RecA intein inh)
CC(=O)c1c2c3c(cccc3n(C)c1=O)C(=O)c1ccccc1-2	DUSP3 inh 54 (no result: CCHF vOTU inh)
Cc1onc(-c2ccccc2Cl)c1C(=O)N1CCC(C(N)=O)CC1	none
COc1cc(OC)c2c(-c3ccccc3)cc(=O)oc2c1C(CCN1CCN(c2ccccc2)CC1)c1ccc(N(C)C)cc1 (stereo not drawn)	SSB-PriA inh 55 (no result: 3CLpro inhibitor)
O=C(COc1ccccc1Cl)Nc1nnc(S(=O)(=O)N2CCCC2)s1	SSB-PriA inh 85
C=CCOc1nc2c(c(=O)n(C)c(=O)n2C)n1Cc1ccc(Cl)cc1	DUSP3 inh 55
COc1cc(OC)c2c(-c3ccccc3)cc(=O)oc2c1C(CC(=O)N1CCOCC1)c1ccc(N(C)C)cc1 (stereo not drawn)	SSB-PriA inh 42 (no result: 3CLpro inhibitor)
N#C/C(=C\Nc1ccc2c(c1)OCCO2)c1nc(-c2ccccc2)cs1	none
COc1ccc(C(CCN2CCN(c3ccccc3)CC2)c2c(OC)cc(OC)c3c(-c4ccccc4)cc(=O)oc23)cc1 (stereo not drawn)	none (no result: 3CLpro inhibitor)
Cc1ccc2sc(-c3ccc(NC(=O)CCN4C(=O)c5ccccc5C4=O)cc3)nc2c1	DUSP3 inh 54 (no result: SSB-PriA inh)
O=C(CCn1cnc2ccccc2c1=O)N1CCN(C[C@H](O)c2cccs2)CC1	none (no result: 3CLpro inhibitor, DUSP3 inh, RecA intein inh, CCHF vOTU inh)
Cc1[nH]nc2c1C(c1ccc(F)cc1)C(C#N)=C(N)O2 (stereo not drawn)	none (no result: RecA intein inh)
CCCc1[nH]nc2c1C(c1ccncc1)C(C#N)=C(N)O2 (stereo not drawn)	RecA intein inh 32
Cc1cc(NC(=O)Cn2cccc(-c3nc(C4CC4)no3)c2=O)no1	SSB-PriA inh 26 (no result: 3CLpro inhibitor, DUSP3 inh, RecA intein inh, CCHF vOTU inh)
C=CCNC(=S)Nc1sc2c(c1C(=O)OCC)CC(C(C)C)OC2 (stereo not drawn)	SSB-PriA inh 60
CC(=O)C(=NNc1ccc(Cl)cc1Cl)Sc1cccc2cccnc12	SSB-PriA inh 73 (no result: 3CLpro inhibitor, DUSP3 inh, RecA intein inh, CCHF vOTU inh)
Cc1ccc2cc(CCNC(=S)NCCn3ccc4ccccc43)c(=O)[nH]c2c1	SSB-PriA inh 46 (no result: 3CLpro inhibitor, DUSP3 inh, RecA intein inh, CCHF vOTU inh)
O=C(Nc1nccs1)c1ccc(N2CCOCC2)c([N+](=O)[O-])c1	none
CCCc1[nH]nc2c1C(/C(C)=C/c1ccccc1)C(C#N)=C(N)O2 (stereo not drawn)	none
COCc1[nH]nc2c1C(c1cccc(OC)c1)C(C#N)=C(N)O2 (stereo not drawn)	RecA intein inh 57
CCCCCc1cc(=O)oc2c(C(CCN3CCCCC3)c3ccc4c(c3)OCO4)c(OC)cc(OC)c12 (stereo not drawn)	SSB-PriA inh 42 (no result: 3CLpro inhibitor)
CC(C)(C)c1csc(NC(=O)c2c(F)c(F)c(F)c(F)c2F)n1	RecA intein inh 31
CCCOC(=O)CSC1=C(C#N)C(c2ccccc2Cl)CC(=O)N1 (stereo not drawn)	DUSP3 inh 50
O=S(=O)(Cc1ccccc1)c1cnc2ccccc2n1	RecA intein inh 30
CCNC(=S)N=Nc1c(O)[nH]c2ccc([N+](=O)[O-])cc12	RecA intein inh 45
COC(=O)c1ccccc1CC1SC(=N)NC1=O (stereo not drawn)	none (no result: 3CLpro inhibitor, DUSP3 inh, RecA intein inh, CCHF vOTU inh)
O=C(Nc1nc2c(F)cccc2s1)c1ccc([N+](=O)[O-])s1	none (no result: 3CLpro inhibitor, DUSP3 inh, RecA intein inh, CCHF vOTU inh)
Cc1cc(C)n(-c2ccc(CCC(=O)NCCOc3ccc(F)cc3)cc2)n1	none (no result: 3CLpro inhibitor, DUSP3 inh, RecA intein inh, CCHF vOTU inh)
Cc1ccc(S(=O)(=O)NCC2CCN(Cc3cccs3)CC2)c(C)c1	none (no result: 3CLpro inhibitor, DUSP3 inh, RecA intein inh, CCHF vOTU inh)
COc1ccc(OC)c(C=NNC(=O)c2cc(-c3ccc(C)o3)nc3ccccc23)c1	none (no result: 3CLpro inhibitor, DUSP3 inh, RecA intein inh, CCHF vOTU inh)
CC(C)(C)NC(=S)Nc1ccc(Nc2ccccc2)cc1	SSB-PriA inh 52, DUSP3 inh 53
Cc1cc(=O)n(C)c2ccccc12	none
CCOc1cc(CNc2ccc(CNc3ncn[nH]3)cc2)ccc1OCc1ccccc1	SSB-PriA inh 43
COc1cc(O)c(C(CCN2CCCC2)c2ccc3c(c2)OCO3)c(OC)c1 (stereo not drawn)	none (no result: 3CLpro inhibitor)
CCOc1ccccc1-c1nc(CSc2nc3ccccc3c(=O)n2CC2CCCO2)c(C)o1 (stereo not drawn)	none (no result: 3CLpro inhibitor, DUSP3 inh, RecA intein inh, CCHF vOTU inh)
CCCc1[nH]nc2c1C(c1ccccc1OCC)C(C#N)=C(N)O2 (stereo not drawn)	RecA intein inh 67
Cc1cc(C)c(C#N)c(SCc2[nH]nc3c2C(c2ccc(F)cc2)C(C#N)=C(N)O3)n1 (stereo not drawn)	RecA intein inh 32
N#CCCN(C(=O)CCl)c1cccc(Cl)c1	RecA intein inh 45
CCCc1[nH]nc2c1C(c1ccc(OC(=O)N3CCOCC3)cc1)C(C#N)=C(N)O2 (stereo not drawn)	RecA intein inh 48
Cc1[nH]nc2c1C(c1ccc(-c3ccc(Cl)cc3)o1)C(C#N)=C(N)O2 (stereo not drawn)	RecA intein inh 68
COc1ccccc1[C@@H](O)Cn1cc(C(=O)NCc2cc(F)cc(F)c2)nn1	none (no result: 3CLpro inhibitor, DUSP3 inh, RecA intein inh, CCHF vOTU inh)
N#CCC(=O)Nc1ccccn1	none (no result: 3CLpro inhibitor, DUSP3 inh, RecA intein inh, CCHF vOTU inh)
CCOC(=O)c1c(NC(=S)NCCc2ccccc2)sc2c1CC(C(C)C)OC2 (stereo not drawn)	none
COc1cc(CNc2ccc(CNc3ncn[nH]3)cc2)ccc1OCC(=O)NC(C)(C)C	none
COc1cc(OC)c2c(-c3ccccc3)cc(=O)oc2c1C(CCN1CCCC(C)C1)c1ccc(N(C)C)cc1 (stereo not drawn)	SSB-PriA inh 97 (no result: 3CLpro inhibitor)
COc1ccc(C(CCN2CCCC(C)C2)c2c(OC)cc(OC)c3c(-c4ccccc4)cc(=O)oc23)cc1 (stereo not drawn)	none (no result: 3CLpro inhibitor)
O=C(N=Nc1c(O)[nH]c2ccc([N+](=O)[O-])cc12)c1ccccc1Cl	DUSP3 inh 57
CC(NC(=O)CN1CCc2ccccc21)c1ccccc1 (stereo not drawn)	DUSP3 inh 54
O=C(Nc1ccccc1)C1Cc2c(-c3ccccc3Oc3ccccc3)ccnc2O1 (stereo not drawn)	none (no result: 3CLpro inhibitor, SSB-PriA inh, DUSP3 inh, RecA intein inh)
CC(O)(c1cccc(F)c1)c1nc(-c2cccc(C(F)(F)F)c2)cs1 (stereo not drawn)	none (no result: 3CLpro inhibitor, SSB-PriA inh, DUSP3 inh, RecA intein inh)
